Consider eight compounds from PubChem BioAssay (NCI).

Test systems include SK-MEL-2 melanoma; EKVX NSCLC; SN12C renal; UO-31 renal; TK-10 renal; ACHN renal; CAKI-1 renal; A498 renal; CCRF-CEM leukemia; MOLT-4 leukemia; SR leukemia; OVCAR-5 ovarian; OVCAR-4 ovarian; SK-OV-3 ovarian; IGROV1 ovarian; OVCAR-3 ovarian; HS 578T breast; NCI/ADR-RES ovarian; RPMI-8226 leukemia; OVCAR-8 ovarian.
What all share (experiment): NCI-60 one-dose screen, 48 h (100 = growth as untreated, 0 = no growth, -100 = all killed)
Details in all cases: 10 µM unless noted

Each structure is given as a SMILES string. Compounds without any hit were thinned out: in the full panel of roughly 83,000, 20% have a hit.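 Plates (96-well) were seeded with cells, treated with compound at one concentration, and incubated for 48 hours before percent growth was determined.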 A number with no mark means an inactive call. The source made the active and inactive calls. Rule for the calls: active = growth percent below 10; inactive = the rest.

Turning to `COc1ccc(C2CC(c3cc(OC)c(OC)c(OC)c3)=NO2)cc1OCCCCOc1cc2c(cc1OC)C(=O)N1CCC[C@H]1C=N2` (stereo partly specified), the growth was -35.2% (active) with SK-MEL-2 melanoma; 16.8% in the test with EKVX NSCLC; 32.2% with SN12C renal; 19.5% in the test with UO-31 renal; -13.6% (active) in the test with TK-10 renal; 0.735% (active) in the test on ACHN renal. The growth in the test on CAKI-1 renal was 11.1%; in the test with A498 renal it was -67.3% (active); in the test with CCRF-CEM leukemia it was 69.3%; in the test on MOLT-4 leukemia it was 7.66% (active); with SR leukemia, -18.1% (active); with OVCAR-5 ovarian, 17.9%. Also, the growth with OVCAR-4 ovarian was 13.8%; in the test with SK-OV-3 ovarian it was 22%; in the test on IGROV1 ovarian it was -21.5% (active); in the test on OVCAR-3 ovarian it was 0.847% (active); in the test with HS 578T breast, 0.334% (active); in the test on NCI/ADR-RES ovarian it was 19.8%.
Turning to `COc1cccc(/C=C/C(=O)c2cc3c(N)c(C(=O)Nc4cccc5ccccc45)sc3nc2C)c1`, the growth in the test with SK-MEL-2 melanoma is 24.2%; in the test on EKVX NSCLC it was 39.9%; in the test on SN12C renal, -27.9% (active); in the test on UO-31 renal it was 16.9%; with TK-10 renal it was 32%; in the test with ACHN renal it was 35%. Besides, the growth is 17.2% with CAKI-1 renal; 4.07% (active) in the test on A498 renal; 7.04% (active) in the test on CCRF-CEM leukemia; 16.8% in the test on MOLT-4 leukemia; -18.9% (active) with RPMI-8226 leukemia; 3.72% (active) with OVCAR-8 ovarian. The growth is 15.8% with OVCAR-5 ovarian; 56.8% in the test with OVCAR-4 ovarian; 56.2% in the test on SK-OV-3 ovarian; -3.98% (active) in the test on IGROV1 ovarian; -17% (active) with OVCAR-3 ovarian; 15% in the test with HS 578T breast. Further, the growth with NCI/ADR-RES ovarian was 4.18% (active).
Take `S=c1[nH]c(=S)c2c(-c3ccccc3)c(-c3ccccc3)oc2[nH]1`: the growth with SK-MEL-2 melanoma was 99.6%; with EKVX NSCLC it was 103%; in the test with SN12C renal it was 95.3%; in the test on UO-31 renal it was 81.6%; in the test with TK-10 renal, 124%; in the test on ACHN renal, 106%. In addition, the growth with CAKI-1 renal was 101%; with A498 renal it was 70.9%; with CCRF-CEM leukemia, 114%; in the test with MOLT-4 leukemia, 101%; in the test with RPMI-8226 leukemia, 107%; in the test with OVCAR-8 ovarian, 110%. Further, the growth in the test on OVCAR-5 ovarian is 95.2%; with OVCAR-4 ovarian, 95.2%; with SK-OV-3 ovarian, 103%; with IGROV1 ovarian, 99.6%; in the test on OVCAR-3 ovarian, 105%; in the test with HS 578T breast, 104%. Further, the growth in the test with NCI/ADR-RES ovarian was 103%.
For `Fc1cccc(-c2ccc3c(c2)C2(CCNCC2)CN3)c1`, the growth was 102% in the test on SK-MEL-2 melanoma; 96.6% in the test on EKVX NSCLC; 94.9% with SN12C renal; 88.2% in the test on UO-31 renal; 114% in the test with TK-10 renal; 100% in the test on ACHN renal. The growth in the test with CAKI-1 renal was 96.1%; in the test on A498 renal it was 102%; in the test on CCRF-CEM leukemia it was 119%; with MOLT-4 leukemia, 91.7%; in the test with SR leukemia, 110%; with OVCAR-8 ovarian, 108%. Further, the growth in the test with OVCAR-5 ovarian is 103%; in the test with OVCAR-4 ovarian, 92%; in the test with SK-OV-3 ovarian it was 112%; in the test with IGROV1 ovarian it was 97.4%; in the test with OVCAR-3 ovarian, 102%; with HS 578T breast it was 105%. Moreover, in the test with NCI/ADR-RES ovarian, the growth is 95.5%.
For the compound `Cc1ccc(/C=C/C(=O)c2cccc(OCCCOc3cccc(C(=O)/C=C/c4ccc(C)cc4)c3)c2)cc1`, the growth in the test with SK-MEL-2 melanoma was 105%; with EKVX NSCLC, 80%; with SN12C renal, 79.6%; in the test on UO-31 renal, 64%; in the test on TK-10 renal it was 120%; in the test on ACHN renal, 78.6%. The growth with CAKI-1 renal was 68.1%; with A498 renal, 86.4%; in the test on CCRF-CEM leukemia, 73.6%; with MOLT-4 leukemia, 85.1%; with SR leukemia, 25.9%; in the test with OVCAR-8 ovarian, 87.5%. Besides, the growth in the test with OVCAR-5 ovarian is 124%; in the test on OVCAR-4 ovarian, 65.3%; with SK-OV-3 ovarian it was 99.2%; in the test on IGROV1 ovarian, 77.2%; in the test on OVCAR-3 ovarian it was 82.4%; with HS 578T breast, 86.1%. In addition, the growth in the test with NCI/ADR-RES ovarian is 91.4%.
As to `CCNc1nc(O)c(/C=C2\C=Nc3ncccc32)s1`, the growth is -48.7% (active) in the test on SK-MEL-2 melanoma; 14.1% in the test on EKVX NSCLC; 12.6% in the test with SN12C renal; 7.47% (active) in the test on UO-31 renal; -3.75% (active) with TK-10 renal; 0.663% (active) with ACHN renal. The growth in the test with CAKI-1 renal is 20.6%; in the test with A498 renal it was -54.2% (active); in the test on CCRF-CEM leukemia, 3.01% (active); with MOLT-4 leukemia, -6% (active); in the test on RPMI-8226 leukemia it was 29.1%; with OVCAR-8 ovarian, 6.27% (active). Further, the growth in the test on OVCAR-5 ovarian is 8.67% (active); in the test on OVCAR-4 ovarian it was 19.5%; in the test on SK-OV-3 ovarian it was -10.3% (active); in the test with IGROV1 ovarian, 21.7%; with OVCAR-3 ovarian, -2.07% (active); in the test on HS 578T breast, -15.1% (active). The growth with NCI/ADR-RES ovarian is 29.7%.
For `COc1cccc(C(=O)NNc2nc(Cl)nc(Cl)n2)c1`, the growth with SK-MEL-2 melanoma was 96.3%; in the test with EKVX NSCLC it was 98%; in the test on SN12C renal, 100%; with UO-31 renal, 88.4%; with TK-10 renal, 104%; in the test with ACHN renal, 101%. For the same compound, the growth is 96.1% with CAKI-1 renal; 96.6% in the test with A498 renal; 101% in the test on CCRF-CEM leukemia; 101% with MOLT-4 leukemia; 101% with SR leukemia; 95.4% in the test with OVCAR-8 ovarian. Moreover, the growth is 101% in the test with OVCAR-5 ovarian; 107% in the test with OVCAR-4 ovarian; 102% with SK-OV-3 ovarian; 100% with IGROV1 ovarian; 106% with OVCAR-3 ovarian; 95.3% in the test on HS 578T breast. Moreover, the growth in the test on NCI/ADR-RES ovarian is 104%.
As for `CN1CCN(CC(=O)Nc2ccc3ncnc(Nc4ccc(Oc5cccc(C(F)(F)F)c5)c(Cl)c4)c3c2)CC1`, the growth with SK-MEL-2 melanoma was -15.5% (active); in the test on EKVX NSCLC it was 31.1%; in the test with SN12C renal it was 51.3%; in the test on UO-31 renal, 21.7%; in the test with TK-10 renal, 41.6%; with ACHN renal, -63.2% (active). The growth is -18.7% (active) in the test on CAKI-1 renal; 36.3% with A498 renal; 6.92% (active) with CCRF-CEM leukemia; -7.18% (active) with MOLT-4 leukemia; -6.28% (active) with SR leukemia; 20.9% with OVCAR-8 ovarian. The growth in the test with OVCAR-5 ovarian is 52.9%; with OVCAR-4 ovarian, -18.8% (active); with SK-OV-3 ovarian, 23.2%; in the test with IGROV1 ovarian, -44.6% (active); with OVCAR-3 ovarian, 4.81% (active); in the test on HS 578T breast it was -12% (active). Further, in the test on NCI/ADR-RES ovarian, the growth is 46.1%.
